This is an account of results in PubChem BioAssay.

Values joined by “and” are separate entries in the source; they are usually repeats but may differ in a detail not shown here. Equal values may be shown once. Active and inactive are the calls of the source.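 Rule for the calls, unless noted: active = compounds giving at least 50% inhibition in the cell-based MKP-3 phosphatase rescue imaging test; inactive = the rest.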

The nature of assay [1]: inhibitors of TNFa-induced NFkB p65 translocation, primary screen, imaging, HUVEC, MLSMR starter and 10KST1 sets (AID 438;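 active = inhibition above 20% together with a positive visual image hit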;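 note: compound added about 3h40 before a 20 min TNFalpha stimulation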;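 for inhibition: signal is the nuclear over cytoplasmic p65 intensity ratio per well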). To be noted: HUVEC TNFa-induced p65 nuclear translocation; cell count: measured here: nuclei count (cytotoxicity indicator), at 2.08 µM; inhibition: at 2 µM, stronger effect = higher value, 0% TNFa-plus-vehicle, 100% no-TNFa wells.
Assay [2] in a line: inhibitors of E-selectin induction by TNFa, primary screen, imaging, HUVEC, immunofluorescence, MLSMR starter and 10KST1 sets (AID 487;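 active = visually confirmed hit in the image check and inhibition above 20%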;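 for inhibition: signal is fraction of cell area covered by stained E-selectin grains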;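 for nuclei count: 100% = median nuclei count of all wells on the same plate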). Conditions: HUVEC TNFalpha-induced E-selectin immunofluorescence imaging, at 2 µM; inhibition: stronger effect = higher value; nuclei count: measured here: cell number, toxicity.
Assay [3] is described as follows: DUSP6 inhibitors restoring Erk phosphorylation by chemical complementation, primary imaging in DUSP6-transfected HeLa (AID 609).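 For inhibition: phospho-Erk level distribution per well compared with pooled transfected vehicle control wells.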 To be noted: HeLa MKP-3 transfected, phospho-Erk imaging KS statistic, at 10 µM, cells stimulated with TPA for 15 min.
Assay [4] has as its target Dual specificity protein phosphatase 6 (Homo sapiens) (UniProt Q16828). Described as above. To be noted: HeLa MKP-3 transfected, phospho-Erk imaging KS statistic; at 10 µM; stronger effect = higher value; cells stimulated with TPA for 15 min.
Assay [5] deals with Voltage-gated potassium channel subunit beta-2 (Rattus norvegicus) (UniProt P62483). Briefly: KvBeta enzyme negative modulators, primary screen, biochemical, NADPH fluorescence (AID 622;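 active = fluorescence slope higher than the sample average by over 3 SD, cut at about -0.22 in these data, passing the limit was not always enough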;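 note: slope of raw intensity against log time taken from 70 to 1610 s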). To be noted: recombinant KvBeta, 4-cyanobenzaldehyde reduction, at 10 µM, stronger effect = higher value.
The target is the same in assay [6]. Briefly: KvBeta positive modulators, primary screen, biochemical, NADPH fluorescence (AID 623;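 active = NADPH fluorescence slope more negative than the mean of all samples by about 3 SD, 99.7% confidence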;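 note: fluorescence intensity change per second fitted from 20 to 320 s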). Conditions: Recombinant KvBeta, NADPH fluorescence decrease slope, 10 min; at 10 µM; stronger effect = lower value.
In assay [7] the target is Muscarinic acetylcholine receptor M4 (Homo sapiens) (UniProt P08173). Kind of assay: compounds altering M4/GIRK thallium flux, either direction, primary screen, M4 allosteric agonist project, cell-based, HEK293 M4/GIRK, BTC-AM (AID 625;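 active = fluorescence slope after compound addition differing from the mean of all tested samples at 99.7% confidence, mostly higher but some lower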;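 note: thallium influx through GIRK channels coupled to M4 in HEK293 cells with BTC-AM dye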). To be noted: at 10 µM, actives lie on both sides.
Assay [8] is described as follows: inhibitors of larval lipid processing in zebrafish, primary screen, whole organism, PED6 fluorescence, gall bladder and intestine (AID 686;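 active = a full or partial loss of lipid-probe fluorescence in the fish gall bladder, intestine or both, judged by eye; inactive = no fluorescence loss, or compound toxic to the fish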;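 note: larvae 5 to 7 days old with five fish per well; signal comes from phospholipase A2 cleavage of quenched PED6 carried via bile; overnight exposure to compound and PED6 before scoring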). To be noted: Zebrafish larvae PED6 lipid processing, fluorescence scoring; screened at 20 µM (by protocol).
Assay [9] is described as follows: inhibitors of Chlamydomonas gravitaxis, primary screen, whole organism, Chlamydomonas reinhardtii, WT vs cilia-less mutant, absorbance, 96-well (AID 463189;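 active = inhibition at or above 50% relative to wild type and mutant plate controls; inactive = inhibition below 50%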;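 note: 0% = wild type cc124 cells in DMSO and 100% = ciliumless bld1 mutant cells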). To be noted: OD600 absorbance, 2 days, at 10 µM, stronger effect = higher value.
For assay [10], the target named is Alpha-2C adrenergic receptor (Homo sapiens) (UniProt P18825). Kind of assay: modulators of alpha2C/GIRK thallium flux, primary screen, cell-based, HEK293 alpha2C/GIRK1/2 (AID 624;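 active = fluorescence slope after compound addition differing from the mean of all screened samples at 99.7% confidence, in either direction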;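 note: slope of fluorescence ratio to pre-addition baseline per second over 15 to 24 s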). Conditions: thallium flux BTC fluorescence, at 10 µM, actives lie on both sides.
Assay [11] can be described thus: inhibitors of Sendai virus-induced IRF3 signaling, primary screen, TLR/RLR signaling modifier project, cell-based, Sendai virus stimulus, luciferase, 10K MLSCN set (AID 602276;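 active = inhibition at or above 50% at 10 µM; inactive = inhibition below 50%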;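 note: firefly luciferase from ISG56 promoter only with Renilla not read in this screen; 0% = Sendai virus plus DMSO and 100% = medium plus DMSO without virus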). To be noted: HEK293 RL24 IRF3 luciferase reporter, at 10 µM, stronger effect = higher value. A general note: Reporter assays use an easily measured gene product as a stand-in for the process of interest.

Assay [12] can be described thus: inhibitors of poly I:C-induced TLR3 signaling, primary screen, cell-based, poly I:C stimulus, luciferase, 10K MLSCN set (AID 602277;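 active = inhibition of the reporter signal at or above 50%; inactive = inhibition below 50%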). Conditions: HEK293-TLR3 RL24 IRF3 luciferase reporter, at 10 µM, stronger effect = higher value.
The mark [13] stands for this setting: measured here: cell density z-score.
The mark [14] stands for this setting: measured here: nuclear c-Myc green intensity z-score.
Where [15] appears, read: measured here: nuclear pErk red intensity z-score, stronger effect = higher value.

Chain of Alpha-2C adrenergic receptor (Homo sapiens) (P18825 whole entry, looked up): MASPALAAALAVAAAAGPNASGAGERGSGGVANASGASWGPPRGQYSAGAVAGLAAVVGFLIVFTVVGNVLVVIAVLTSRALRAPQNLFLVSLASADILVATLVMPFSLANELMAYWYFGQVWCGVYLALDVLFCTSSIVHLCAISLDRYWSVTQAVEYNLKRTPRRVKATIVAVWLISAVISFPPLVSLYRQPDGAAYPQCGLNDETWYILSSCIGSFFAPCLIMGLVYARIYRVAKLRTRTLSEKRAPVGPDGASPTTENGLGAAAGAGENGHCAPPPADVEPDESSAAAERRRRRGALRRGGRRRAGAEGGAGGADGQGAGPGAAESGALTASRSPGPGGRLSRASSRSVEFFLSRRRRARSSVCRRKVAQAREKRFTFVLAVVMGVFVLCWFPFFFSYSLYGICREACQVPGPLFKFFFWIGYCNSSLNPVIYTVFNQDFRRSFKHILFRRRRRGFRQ
Chain of Voltage-gated potassium channel subunit beta-2 (Rattus norvegicus) (P62483 whole entry, looked up): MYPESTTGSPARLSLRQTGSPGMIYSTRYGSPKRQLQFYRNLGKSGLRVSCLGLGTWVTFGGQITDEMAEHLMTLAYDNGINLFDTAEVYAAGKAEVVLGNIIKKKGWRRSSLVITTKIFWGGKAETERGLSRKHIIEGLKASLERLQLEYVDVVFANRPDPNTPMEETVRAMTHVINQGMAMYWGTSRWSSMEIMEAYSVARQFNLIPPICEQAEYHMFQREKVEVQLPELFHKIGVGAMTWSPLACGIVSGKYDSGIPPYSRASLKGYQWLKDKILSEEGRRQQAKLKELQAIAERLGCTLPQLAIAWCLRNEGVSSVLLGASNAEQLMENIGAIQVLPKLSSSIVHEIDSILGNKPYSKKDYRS
Chain of Dual specificity protein phosphatase 6 (Homo sapiens) (Q16828 whole entry, looked up): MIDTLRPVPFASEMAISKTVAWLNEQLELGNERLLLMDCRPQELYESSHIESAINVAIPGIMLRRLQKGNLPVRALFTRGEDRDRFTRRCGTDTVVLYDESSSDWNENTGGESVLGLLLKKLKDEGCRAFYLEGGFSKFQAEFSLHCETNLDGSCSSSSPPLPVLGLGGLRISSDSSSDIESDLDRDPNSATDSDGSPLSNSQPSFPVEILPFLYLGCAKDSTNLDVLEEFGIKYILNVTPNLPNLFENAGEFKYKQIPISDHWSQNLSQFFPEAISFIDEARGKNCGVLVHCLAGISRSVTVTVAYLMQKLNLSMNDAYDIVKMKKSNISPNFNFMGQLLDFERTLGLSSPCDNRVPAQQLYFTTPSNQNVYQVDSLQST
Chain of Muscarinic acetylcholine receptor M4 (Homo sapiens) (P08173 whole entry, looked up): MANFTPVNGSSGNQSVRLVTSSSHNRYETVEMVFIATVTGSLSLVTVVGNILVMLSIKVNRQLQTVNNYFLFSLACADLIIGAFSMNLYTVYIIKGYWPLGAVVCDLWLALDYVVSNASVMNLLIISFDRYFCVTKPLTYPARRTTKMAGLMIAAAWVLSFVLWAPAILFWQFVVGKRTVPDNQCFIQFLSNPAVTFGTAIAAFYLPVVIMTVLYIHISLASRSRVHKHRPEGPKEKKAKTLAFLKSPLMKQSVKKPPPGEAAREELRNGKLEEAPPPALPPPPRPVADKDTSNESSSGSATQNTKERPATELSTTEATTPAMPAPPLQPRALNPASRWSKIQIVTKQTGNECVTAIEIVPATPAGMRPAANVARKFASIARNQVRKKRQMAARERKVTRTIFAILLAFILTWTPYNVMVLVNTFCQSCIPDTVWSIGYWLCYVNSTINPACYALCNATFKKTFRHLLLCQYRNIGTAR

The inhibition is the drop in the measured response relative to a control, in per cent. `O=C(NC1CCCCC1)Nn1c(-c2ccccc2)nc2ccccc2c1=O`: the cell count in [1] was 695. Moreover, the inhibition in [1] was -7.6% (inactive); in assay [2], -60.6% (inactive); in [4], -9.53% (inactive); in assay [9] it was 2.04% (inactive). Also, the nuclei count in [2] stood at 203%. The z-score in assay [3] (setting [13]) was -0.332; in [3] (setting [14]), -0.26; in assay [3] (setting [15]) it was 0.432. In addition, the figures for the fluorescence slope in assay [5] and in assay [7] were -0.473 (inactive) and 0.00473 (inactive), respectively. For the same molecule, the NADPH fluorescence slope in assay [6] was -0.000129 (inactive). The call in [8] was inactive.

On to `CCN(CC)CC(=O)Nc1c(C)cccc1C`, for which, in [1], the cell count is 642 and 715. Moreover, the inhibition in assay [1] is -6.5% (inactive) and -1% (inactive); in assay [2], -39.3% (inactive) and -82.5% (inactive); in assay [4] it was 15.3% (inactive) and 14.6% (inactive); in assay [11], 11.4% (inactive) and 10.3% (inactive); in assay [12], 39.6% (inactive) and 42.7% (inactive). The nuclei count in [2] was 130% and 116%. Besides, the z-score in [3] (setting [13]) was -0.149 and 1.01; in assay [3] (setting [14]), 0.72 and -0.684; in [3] (setting [15]), -0.101 and 0.844. Moreover, in [5], the fluorescence slope was -0.457 (inactive) and -0.466 (inactive). Further, the NADPH fluorescence slope in [6] was 7.7e-06 (inactive) and -5.7e-05 (inactive). For the same molecule, the slope in assay [10] was 0.00536 (inactive) and 0.0061 (inactive).

As to `CC(NC(=O)NC(N)=O)(C(F)(F)F)C(F)(F)F`, the cell count in [1] came to 674. Also, the inhibition in assay [1] is 6.8% (inactive); in assay [2] it was -84.9% (inactive); in assay [4], 13.9% (inactive); in assay [9] it was 21.5% (inactive). Further, the nuclei count in assay [2] was 109%. In addition, the figures for the z-score in [3] (setting [13]), in assay [3] (setting [14]) and in assay [3] (setting [15]) were 0.562, 0.75 and 0.26, respectively. In addition, the fluorescence slope in assay [5] is -0.534 (inactive); in assay [7] it was 0.00493 (inactive). Also, the NADPH fluorescence slope in [6] is -1.1e-05 (inactive). In addition, the result in assay [8] was inactive.

With `c1ccc(CSc2nnc(SCc3ccccn3)s2)nc1`, the cell count in [1] is 352. For the same molecule, the figures for the inhibition in assay [1], in assay [4] and in assay [9] were -20.9% (inactive), 3.66% (inactive) and -2.59% (inactive), respectively. Besides, in [2], the nuclei count is 173%. Further, the values for the z-score in assay [3] (setting [13]), in assay [3] (setting [14]) and in [3] (setting [15]) were 1.06, -1.17 and 0.36, respectively. Besides, the fluorescence slope in assay [5] was -0.405 (inactive). Besides, in assay [6], the NADPH fluorescence slope was -5.6e-05 (inactive). Further, the slope in assay [10] was 0.00665 (inactive). The molecule was called inactive in assay [8].

Consider `O=C1CCC(=O)N1CN(Cc1ccco1)CN1C(=O)CCC1=O`, for which the cell count in assay [1] worked out at 512. Moreover, the inhibition in [1] is -4.8% (inactive); in assay [2] it was -33.2% (inactive); in assay [4], 37.7% (inactive); in assay [9], 13.2% (inactive). Moreover, the nuclei count in assay [2] was found to be 158%. The figures for the z-score in assay [3] (setting [13]), in [3] (setting [14]) and in assay [3] (setting [15]) were 2.24, -1.47 and 0.89, respectively. The fluorescence slope was -0.376 (inactive) in [5] and 0.00674 (inactive) in assay [7]. In addition, the NADPH fluorescence slope in [6] was -1.3e-05 (inactive). Also, the molecule was classed as inactive in [8].

`Cc1cc(/C(O)=C2\C(=O)C(=O)N(CCN(C)C)C2c2ccncc2)ccc1OCc1ccccc1` (stereo not given): in assay [1], the cell count turned out to be 664. Further, the inhibition in assay [1] is -0.2% (inactive); in assay [2] it was 9.6% (inactive); in assay [4], 5.35% (inactive); in [9], 3.31% (inactive). The nuclei count in [2] is 174%. Also, the z-score in assay [3] (setting [13]) is -0.686; in assay [3] (setting [14]), 0.247; in [3] (setting [15]), -0.699. For the same molecule, the fluorescence slope in assay [5] is -0.481 (inactive); in assay [7], 0.00492 (inactive). Also, the NADPH fluorescence slope in assay [6] is -5.4e-05 (inactive). The outcome in assay [8] was inactive.

Consider `COC(=O)CSc1ncnc2c1sc1nc(-c3ccco3)c3c(c12)CC(C)(C)OC3`, for which the cell count in assay [1] was 514. Moreover, the inhibition is -12.6% (inactive) in assay [1], -71.6% (inactive) in assay [2], 9.91% (inactive) in assay [4] and -8.07% (inactive) in [9]. The nuclei count in [2] amounted to 130%. Also, the z-score in assay [3] (setting [13]) is -0.117; in [3] (setting [14]) it was 0.288; in [3] (setting [15]), -0.223. The fluorescence slope in assay [5] is -0.364 (inactive); in assay [7], 0.00608 (inactive). In addition, in assay [6], the NADPH fluorescence slope is -2e-06 (inactive). For the same molecule, the result in assay [8] was inactive.
